Avidin fluor: avidin bead compound fluorescence profile. Avidin beads, compound fluorescence 488/530 nm, flow cytometry; hits give high values. fluorescence (KMESF) at 10 µM. 220,000 tested, 0.38% active. AID 1775; in the data active means fluorescence above about 47
RGS8-Gao: human RGS8-Galphao interaction regulation. multiplexed bead flow cytometry, RGS8-Galphao binding; actives lie on both sides. response (percent of control binding), % at 10 µM. 220,000 tested, 0.34% active. AID 1423; in the data active means response below about 60% or above about 140%; inactive means in between;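 further: Galphao activated as the GDP aluminium fluoride complex binding bead-coupled RGS8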
RGS16-Gao: regulators of human RGS16-Galphao interaction; O15492+P09471; bead-based flow cytometry RGS16-Galphao binding, fluorescence; actives lie on both sides; binding response (% of control), % at 10 µM; 220,000 tested, 0.38% active; AID 1441; call rule not given here;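 further: Galphao activated by GDP with aluminum fluoride before binding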
RGS4-Gao reg: human RGS4-Galphao interaction regulation | P09471 | Multiplexed bead flow cytometry, RGS4-Galphao binding; actives lie on both sides | binding response (% of control), % at 10 µM | 220,000 tested, 0.33% active; in the data active means binding response below about 49% or above about 150%; inactive means in between;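 further: fluorescent Galphao activated with aluminum fluoride binding bead-coupled RGS4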
RGS7-Gao reg: regulators of human RGS7-Galphao interaction | 220,000 tested, 0.35% active | binding response (% of control), % at 10 µM | Multiplexed bead flow cytometry, RGS7-Galphao binding; actives lie on both sides | P09471; in the data active means binding response below about 49% or above about 150%; inconclusive means no clear call, values can overlap the other calls; inactive means in between;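 further: fluorescent Galphao held in activated GDP-AlF4 state binding bead-coupled RGS7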
GSH fluor: GSH bead compound fluorescence profile; GSH beads flow cytometry, compound fluorescence 488/530 nm; hits give high values; fluorescence (KMESF) at 10 µM; 190,000 tested, 0.25% active; AID 1776; in the data active means fluorescence above about 89;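 further: glutathione beads carrying GST-tagged Bcl family fusion proteins plus one bare bead set; values are compound well signal with DMSO vehicle wells as background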
Avidin counter: biotin-avidin bead binding disruption counter-screen; shares compounds with RGS16-Gao; streptavidin beads, fluorescein-biotin binding, flow cytometry; inhibition, % at 10 µM; 1,700 tested, under 10 active;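 active means inhibition above 50%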;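 further: median green fluorescence of gated singlet beads compared with DMSO control wells; 0% = DMSO wells and 100% = complete loss of bead fluorescence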
RGS8-Gao confirm: RGS8-Galphao interaction regulation, single point confirmation | shares compounds with RGS16-Gao | binding response (% of control), % at 10 µM | 1,700 tested, 3% active | bead-based flow cytometry RGS8-Galphao binding, fluorescence; actives lie on both sides; in the data active means binding response below about 72% or above about 130%; inactive means in between;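 further: Galphao activated as GDP AlF4 complex before binding bead RGS8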
RGS7-Gao confirm: RGS7-Galphao interaction regulation, single point confirmation; shares compounds with RGS16-Gao; bead-based flow cytometry RGS7-Galphao binding; actives lie on both sides; response (percent of control binding), % at 10 µM; 1,700 tested, 7.8% active; in the data active means response below about 75% or above about 130%; inactive means in between;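 further: fluorescent Galphao activated with GDP and aluminum fluoride binding bead-coupled RGS7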
RGS16-Gao conf: RGS16-Galphao interaction regulation, single point confirmation. shares compounds with RGS16-Gao. bead-based flow cytometry, RGS16-Galphao binding; actives lie on both sides. 1,700 tested, 4% active. AID 1838. response (% of control binding), % at 10 µM; in the data active means response below about 74% or above about 130%; inactive means in between;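 further: Galphao activated as the GDP aluminium fluoride complex binding bead-coupled RGS16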
RGS4-Gao confirm: RGS4-Galphao interaction regulation, single point confirmation. shares compounds with RGS16-Gao. RGS4-Galphao binding, multiplexed bead flow cytometry; actives lie on both sides. binding response (% of control), % at 10 µM. 1,700 tested, 4% active; in the data active means binding response below about 74% or above about 130%; inactive means in between
RGS19-Gao single: confirmation of regulators of human RGS19-Galphao interaction | response (percent of control binding), % at 10 µM | shares compounds with RGS16-Gao | 1,700 tested, 5% active | bead-based flow cytometry RGS19-Galphao binding; actives lie on both sides | AID 1841; in the data active means response below about 50% or above about 160%; inactive means in between;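 further: 100% = no compound control and 0% = blank background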
Target sequence (P09471 whole entry, looked up): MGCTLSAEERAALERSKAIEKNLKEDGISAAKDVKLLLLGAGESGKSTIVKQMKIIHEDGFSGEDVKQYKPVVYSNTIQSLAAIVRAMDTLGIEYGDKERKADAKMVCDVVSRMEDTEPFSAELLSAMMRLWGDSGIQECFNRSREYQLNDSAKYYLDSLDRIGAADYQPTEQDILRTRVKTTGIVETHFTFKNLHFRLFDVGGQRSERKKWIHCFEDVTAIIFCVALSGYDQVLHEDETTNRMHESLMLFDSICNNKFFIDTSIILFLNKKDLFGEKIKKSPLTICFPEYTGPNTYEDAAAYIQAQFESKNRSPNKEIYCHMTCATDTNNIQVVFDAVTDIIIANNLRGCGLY
Target sequence (P49795 whole entry, looked up): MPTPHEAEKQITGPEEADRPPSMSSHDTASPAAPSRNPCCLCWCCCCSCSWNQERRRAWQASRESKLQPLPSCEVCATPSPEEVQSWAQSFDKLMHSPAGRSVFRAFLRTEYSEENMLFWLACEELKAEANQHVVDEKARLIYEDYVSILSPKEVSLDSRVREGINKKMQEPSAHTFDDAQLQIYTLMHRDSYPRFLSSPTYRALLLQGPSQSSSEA
The depositor's hits bear a star; [ ] = dose if it differs, or a comment. An excerpt weighted towards active compounds, which were near 1.2% of everything screened.

Screening CCCN1CCC(NCc2cn(C)nc2-c2ccc(Oc3ccccc3)cc2)CC1 returned Avidin fluor 6, RGS8-Gao 102.6, RGS16-Gao 102.7, RGS4-Gao reg 103.4 and RGS7-Gao reg inconclusive.
CC(C)(C)c1nnc2sc(SC/C(O)=C(\C#N)c3nc4ccccc4[nH]3)nn2c1=O was read as Avidin fluor 5, RGS8-Gao 148.1*[activator], RGS16-Gao 177.8*[activator], RGS4-Gao reg 177.2*[activator], RGS7-Gao reg 161.3*[activator], GSH fluor 30, Avidin counter 0.4, RGS8-Gao confirm 101.3, RGS7-Gao confirm 94.7, RGS16-Gao conf 97.0, RGS4-Gao confirm 95.8 and RGS19-Gao single 86.7.
`CCc1nnc(SCc2ccc(OC)c(Br)c2)n1N` gave Avidin fluor 15, RGS8-Gao 43.8*, RGS16-Gao 33.4, RGS4-Gao reg 40.5*, RGS7-Gao reg 35.4*, GSH fluor 24, Avidin counter -2.2, RGS8-Gao confirm 105.3, RGS7-Gao confirm 100.9, RGS16-Gao conf 110.3, RGS4-Gao confirm 100.7 and RGS19-Gao single 104.5.
COC(=O)Nc1csc2c1NC(=O)CCCC2 was read as Avidin fluor -1, RGS8-Gao 18.2*, RGS16-Gao -4.2*, RGS4-Gao reg -9.2*, RGS7-Gao reg inconclusive, Avidin counter -0.6, RGS8-Gao confirm 94.7, RGS7-Gao confirm 83.8, RGS16-Gao conf 91.3, RGS4-Gao confirm 93.0 and RGS19-Gao single 98.9.
Cc1cccc(NC(=O)CCn2ccnc2C)c1 was read as Avidin fluor 0, RGS8-Gao 14.3*, RGS16-Gao 12.7*, RGS4-Gao reg 21.8*, RGS7-Gao reg 16.1*, GSH fluor 30, Avidin counter -0.8, RGS8-Gao confirm 101.8, RGS7-Gao confirm 93.9, RGS16-Gao conf 101.9, RGS4-Gao confirm 98.2 and RGS19-Gao single 96.0.
For Cc1ccc(NC(=O)c2cccc(OCc3c(C)noc3C)c2)cc1 the results were Avidin fluor 8, RGS8-Gao 102.8, RGS16-Gao 102.6, RGS4-Gao reg 100.0, RGS7-Gao reg 98.8 and GSH fluor 10.
Cc1cc2c(cc1C)CN(c1ccccc1)C2 was read as Avidin fluor 6, RGS8-Gao 97.8, RGS16-Gao 96.0, RGS4-Gao reg 95.5 and RGS7-Gao reg inconclusive.
`COc1ccc(CN2CCn3nc(C(=O)NC4CC4)cc3C2=O)cc1` gave Avidin fluor 9, RGS8-Gao 100.6, RGS16-Gao 99.0, RGS4-Gao reg 96.5, RGS7-Gao reg 92.3 and GSH fluor 10.
O=C1CS/C(=N/N=C/c2c[nH]c3ccccc23)N1 was read as Avidin fluor 8, RGS8-Gao 114.5, RGS16-Gao 175.9*[activator], RGS4-Gao reg 154.8*[activator], RGS7-Gao reg inconclusive, Avidin counter -0.3, RGS8-Gao confirm 93.8, RGS7-Gao confirm 88.7, RGS16-Gao conf 91.5, RGS4-Gao confirm 93.1 and RGS19-Gao single 72.7.

Screening data deposited in PubChem BioAssay by NMMLSC.
